Data published in PubChem BioAssay (NCATS).
Results filed as inconclusive are left out. A call without a number means that no potency is given here. A number with no mark means an inactive call. Active and inactive are the calls of the source. Calls come from the whole dose curve; as a rule, active = well fitted curve in the direction sought with a large enough effect; inconclusive = small, poorly fitted or top-dose-only effect, or another doubt; inactive = no such curve, though single readings can be large; an effect the other way counts as inactive or inconclusive.

Key:
[1] = target: ATP-dependent 6-phosphofructokinase (Trypanosoma brucei brucei) (UniProt O15648); assay: qHTS Assay to Find Inhibitors of T. brucei phosphofructokinase: hit validation (AID 492961);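 note: luminescence reports ADP formed as PFK phosphorylates fructose-6-phosphate with ATP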
Outline: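 Measures ADP output of PFK (1.25 nM) at 0.1 mM ATP, 0.5 mM F6P, pH 8.0 TEA buffer with 5 mM MgCl2. No-enzyme wells define full inhibition; uninhibited enzyme wells define zero.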

[2] = qHTS profiling for inhibitors of Plasmodium falciparum proliferation (AID 504749); note: potency is the fitted concentration of half-maximal effect; for all read-outs here: nearly all actives have a fitted effect of over 60% in size; conditions: P. falciparum in erythrocytes, SYBR Green DNA, 72 h; for activity, negative = inhibition: at 28.7 µM (top of the series)
Outline: (§1)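 Three-day growth assay of blood-stage parasites in erythrocytes (0.3% parasitemia, 2.5% hematocrit) at 37 C, 5% CO2, quantified by SYBR Green DNA staining after overnight detergent lysis.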

3D7 = assay: as above; conditions: P. falciparum in erythrocytes, SYBR Green DNA, 72 h; series mostly up to 28.7 µM
Outline: as §1

7G8 = assay: as above; conditions: P. falciparum in erythrocytes, SYBR Green DNA, 72 h; series mostly up to 28.7 µM
Outline: as §1

AS120 = assay: as above; conditions: P. falciparum in erythrocytes, SYBR Green DNA, 72 h; series mostly up to 28.7 µM
Outline: as §1

ATS189 = assay: as above; conditions: P. falciparum in erythrocytes, SYBR Green DNA, 72 h; series mostly up to 28.7 µM
Outline: as §1

CP185 = assay: as above; conditions: P. falciparum in erythrocytes, SYBR Green DNA, 72 h; series mostly up to 28.7 µM
Outline: as §1

CP191 = assay: as above; conditions: P. falciparum in erythrocytes, SYBR Green DNA, 72 h; series mostly up to 28.7 µM
Outline: as §1

CP192 = assay: as above; conditions: P. falciparum in erythrocytes, SYBR Green DNA, 72 h; series mostly up to 28.7 µM
Outline: as §1

CP194 = assay: as above; conditions: P. falciparum in erythrocytes, SYBR Green DNA, 72 h; series mostly up to 28.7 µM
Outline: as §1

CP201 = assay: as above; conditions: P. falciparum in erythrocytes, SYBR Green DNA, 72 h; series mostly up to 28.7 µM
Outline: as §1

CP203 = assay: as above; conditions: P. falciparum in erythrocytes, SYBR Green DNA, 72 h; series mostly up to 28.7 µM
Outline: as §1

CP247 = assay: as above; conditions: P. falciparum in erythrocytes, SYBR Green DNA, 72 h; series mostly up to 28.7 µM
Outline: as §1

CP286 = assay: as above; conditions: P. falciparum in erythrocytes, SYBR Green DNA, 72 h; series mostly up to 28.7 µM
Outline: as §1

CP291 = assay: as above; conditions: P. falciparum in erythrocytes, SYBR Green DNA, 72 h; series mostly up to 28.7 µM
Outline: as §1

CP305 = assay: as above; conditions: P. falciparum in erythrocytes, SYBR Green DNA, 72 h; series mostly up to 28.7 µM
Outline: as §1

DFO2036 = assay: as above; conditions: P. falciparum in erythrocytes, SYBR Green DNA, 72 h; series mostly up to 28.7 µM
Outline: as §1

DIV30 = assay: as above; conditions: P. falciparum in erythrocytes, SYBR Green DNA, 72 h; series mostly up to 28.7 µM
Outline: as §1

HB3 = assay: as above; conditions: P. falciparum in erythrocytes, SYBR Green DNA, 72 h; series mostly up to 28.7 µM
Outline: as §1

P94_40 = assay: as above; conditions: P. falciparum in erythrocytes, SYBR Green DNA, 72 h; series mostly up to 28.7 µM
Outline: as §1

Sequence of ATP-dependent 6-phosphofructokinase (Trypanosoma brucei brucei) (O15648 whole entry, looked up): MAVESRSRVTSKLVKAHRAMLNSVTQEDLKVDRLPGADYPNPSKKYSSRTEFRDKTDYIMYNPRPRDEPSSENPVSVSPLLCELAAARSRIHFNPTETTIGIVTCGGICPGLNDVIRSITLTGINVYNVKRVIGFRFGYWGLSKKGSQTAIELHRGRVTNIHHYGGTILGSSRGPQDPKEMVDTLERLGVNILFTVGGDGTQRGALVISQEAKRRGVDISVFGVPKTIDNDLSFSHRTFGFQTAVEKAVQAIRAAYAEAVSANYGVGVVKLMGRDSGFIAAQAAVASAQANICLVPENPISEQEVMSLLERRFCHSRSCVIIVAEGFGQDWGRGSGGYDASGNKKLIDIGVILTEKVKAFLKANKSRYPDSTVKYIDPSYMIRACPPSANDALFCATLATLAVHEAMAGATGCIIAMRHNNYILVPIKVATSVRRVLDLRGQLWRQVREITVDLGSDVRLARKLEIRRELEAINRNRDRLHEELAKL

CCCCCCCCCCCCCCCC(=O)OCC(COP(=O)(O)OCC[N+](C)(C)C)OC(=O)CCCCCCCCCCCCCCC (stereo unspecified)
Potency [1]: inactive
activity, negative = inhibition ([2]; parasite line A): -4.13%
activity, negative = inhibition ([2]; parasite line B): 3.84%
Potency (3D7): inactive
Potency (7G8): inactive
Potency (AS120): inactive
Potency (ATS189): inactive
Potency (CP185): inactive
Potency (CP191): inactive
Potency (CP192): inactive
Potency (CP194): inactive
Potency (CP201): inactive
Potency (CP203): inactive
Potency (CP247): inactive
Potency (CP286): inactive
Potency (CP291): inactive
Potency (CP305): inactive
Potency (DFO2036): inactive
Potency (DIV30): inactive
Potency (HB3): inactive
Potency (P94_40): inactive

O=C(OC[C@@H]1O[C@@](O)(COC(=O)c2cccnc2)[C@H](OC(=O)c2cccnc2)[C@H]1OC(=O)c1cccnc1)c1cccnc1
Potency [1]: inactive
activity, negative = inhibition ([2]; parasite line A): 18.2%
activity, negative = inhibition ([2]; parasite line B): -0.864%
Potency (3D7): inactive
Potency (7G8): inactive
Potency (AS120): inactive
Potency (ATS189): inactive
Potency (CP185): inactive
Potency (CP191): inactive
Potency (CP192): inactive
Potency (CP194): inactive
Potency (CP201): inactive
Potency (CP203): inactive
Potency (CP247): inactive
Potency (CP286): inactive
Potency (CP291): inactive
Potency (CP305): inactive
Potency (DFO2036): inactive
Potency (DIV30): inactive
Potency (HB3): inactive
Potency (P94_40): inactive

OCCOC[C@H]1O[C@H](OCCO)[C@H](OCCO)[C@@H](OCCO)[C@@H]1OCCO (tested in a mixture with another compound)
Potency [1]: inactive
activity, negative = inhibition ([2]; parasite line A): 3.32%
activity, negative = inhibition ([2]; parasite line B): 1.14%
Potency (3D7): inactive
Potency (7G8): inactive
Potency (AS120): inactive
Potency (ATS189): inactive
Potency (CP185): inactive
Potency (CP191): inactive
Potency (CP192): inactive
Potency (CP194): inactive
Potency (CP201): inactive
Potency (CP203): inactive
Potency (CP247): inactive
Potency (CP286): inactive
Potency (CP291): inactive
Potency (CP305): inactive
Potency (DFO2036): inactive
Potency (DIV30): inactive
Potency (HB3): inactive
Potency (P94_40): inactive

CC(=O)NC1[C@H]([C@H](O)[C@H](O)CO)OC(C(=O)O)=C[C@H]1N=C(N)N (stereo partly specified)
Potency [1]: inactive
activity, negative = inhibition ([2]; parasite line A): 4.99%
activity, negative = inhibition ([2]; parasite line B): 6.49%
Potency (3D7): inactive
Potency (7G8): inactive
Potency (AS120): inactive
Potency (ATS189): inactive
Potency (CP185): inactive
Potency (CP191): inactive
Potency (CP192): inactive
Potency (CP194): inactive
Potency (CP201): inactive
Potency (CP203): inactive
Potency (CP247): inactive
Potency (CP286): inactive
Potency (CP291): inactive
Potency (CP305): inactive
Potency (DFO2036): inactive
Potency (DIV30): inactive
Potency (HB3): inactive
Potency (P94_40): inactive

C=C(NCc1ccccc1)c1ccccc1O
Potency [1]: inactive
activity, negative = inhibition ([2]; parasite line A): 12.8%
activity, negative = inhibition ([2]; parasite line B): 10.7%
Potency (3D7): inactive
Potency (7G8): inactive
Potency (AS120): inactive
Potency (ATS189): inactive
Potency (CP185): inactive
Potency (CP191): inactive
Potency (CP192): inactive
Potency (CP194): inactive
Potency (CP201): inactive
Potency (CP203): inactive
Potency (CP247): inactive
Potency (CP286): inactive
Potency (CP291): inactive
Potency (CP305): inactive
Potency (DFO2036): inactive
Potency (DIV30): inactive
Potency (HB3): inactive
Potency (P94_40): inactive

C=CCn1c(=O)n(C2OC(CO)C(O)C2O)c2nc(N)[nH]c(=O)c21 (stereo unspecified)
Potency [1]: inactive
activity, negative = inhibition ([2]; parasite line A): 5.09%
activity, negative = inhibition ([2]; parasite line B): -6.68%
Potency (3D7): inactive
Potency (7G8): inactive
Potency (AS120): inactive
Potency (ATS189): inactive
Potency (CP185): inactive
Potency (CP191): inactive
Potency (CP192): inactive
Potency (CP194): inactive
Potency (CP201): inactive
Potency (CP203): inactive
Potency (CP247): inactive
Potency (CP286): inactive
Potency (CP291): inactive
Potency (CP305): inactive
Potency (DFO2036): inactive
Potency (DIV30): inactive
Potency (HB3): inactive
Potency (P94_40): inactive

CC(C)(C)C(=O)OCC(=O)C1CCC2C3CCC4=CC(=O)CCC4(C)C3CCC12C (stereo unspecified)
Potency [1]: inactive
activity, negative = inhibition ([2]; parasite line A): 6.25%
activity, negative = inhibition ([2]; parasite line B): 11.2%
Potency (3D7): inactive
Potency (7G8): inactive
Potency (AS120): inactive
Potency (ATS189): inactive
Potency (CP185): inactive
Potency (CP191): inactive
Potency (CP192): inactive
Potency (CP194): inactive
Potency (CP201): inactive
Potency (CP203): inactive
Potency (CP247): inactive
Potency (CP286): inactive
Potency (CP291): inactive
Potency (CP305): inactive
Potency (DFO2036): inactive
Potency (DIV30): inactive
Potency (HB3): inactive
Potency (P94_40): inactive

OCC1O[C@H](O[C@H]2C(O)C(O)C(O)O[C@@H]2CO)C(O)C(O)C1O (stereo partly specified)
Potency [1]: inactive
activity, negative = inhibition ([2]; parasite line A): 7.88%
activity, negative = inhibition ([2]; parasite line B): 6.42%
Potency (3D7): inactive
Potency (7G8): inactive
Potency (AS120): inactive
Potency (ATS189): inactive
Potency (CP185): inactive
Potency (CP191): inactive
Potency (CP192): inactive
Potency (CP194): inactive
Potency (CP201): inactive
Potency (CP203): inactive
Potency (CP247): inactive
Potency (CP286): inactive
Potency (CP291): inactive
Potency (CP305): inactive
Potency (DFO2036): inactive
Potency (DIV30): inactive
Potency (HB3): inactive
Potency (P94_40): inactive

NC(=O)NC(CCC(=O)O)C(=O)O (stereo unspecified)
Potency [1]: inactive
activity, negative = inhibition ([2]; parasite line A): -0.405%
activity, negative = inhibition ([2]; parasite line B): 3.49%
Potency (3D7): inactive
Potency (7G8): inactive
Potency (AS120): inactive
Potency (ATS189): inactive
Potency (CP185): inactive
Potency (CP191): inactive
Potency (CP192): inactive
Potency (CP194): inactive
Potency (CP201): inactive
Potency (CP203): inactive
Potency (CP247): inactive
Potency (CP286): inactive
Potency (CP291): inactive
Potency (CP305): inactive
Potency (DFO2036): inactive
Potency (DIV30): inactive
Potency (HB3): inactive
Potency (P94_40): inactive

C[C@H]1[C@@H](OC(=O)CCC(=O)O)OC2OC3(C)CC[C@H]4[C@H](C)CC[C@@H]1[C@@]24OO3 (stereo partly specified)
Potency [1]: inactive
Potency ([2]; parasite line A): 4 nM (active)
Potency ([2]; parasite line B): 3.5 nM (active)
Potency (3D7): 5 nM (active)
Potency (7G8): 1.4 nM (active)
Potency (AS120): 5 nM (active)
Potency (ATS189): 2.8 nM (active)
Potency (CP185): 5 nM (active)
Potency (CP191): 4.5 nM (active)
Potency (CP192): 9.5 nM (active)
Potency (CP194): 6 nM (active)
Potency (CP201): 12 nM (active)
Potency (CP203): 5.4 nM (active)
Potency (CP247): 5 nM (active)
Potency (CP286): 10 nM (active)
Potency (CP291): 4.3 nM (active)
Potency (CP305): 6 nM (active)
Potency (DFO2036): 3.5 nM (active)
Potency (DIV30): 4.3 nM (active)
Potency (HB3): 5 nM (active)
Potency (P94_40): 2.2 nM (active)

C[C@H]1OC(OC2C(O)[C@@H](O)C(OC3C(O)[C@@H](O)C(O)O[C@@H]3CO)O[C@@H]2CO)[C@H](O)C(O)C1N[C@H]1C=C(CO)[C@@H](O)[C@H](O)C1O (stereo partly specified)
Potency [1]: inactive
activity, negative = inhibition ([2]; parasite line A): -6.96%
activity, negative = inhibition ([2]; parasite line B): 11.4%
Potency (3D7): inactive
Potency (7G8): inactive
Potency (AS120): inactive
Potency (ATS189): inactive
Potency (CP185): inactive
Potency (CP191): inactive
Potency (CP192): inactive
Potency (CP194): inactive
Potency (CP201): inactive
Potency (CP203): inactive
Potency (CP247): inactive
Potency (CP286): inactive
Potency (CP291): inactive
Potency (CP305): inactive
Potency (DFO2036): inactive
Potency (DIV30): inactive
Potency (HB3): inactive
Potency (P94_40): inactive
